# Experimental data from PubChem BioAssay AID1159580 (chemical genetic matrix, 2015).
# Where “and” joins values, the source holds several entries; their conditions need not be identical. Identical values can stand only once. Screen size: about 5,500 compounds; about 2,000 (36%) were called active. About 18% were inconclusive and are not listed. Rule as the data show it: active = normalized growth mostly below about 0.91 (no sharp cut-off); inconclusive = no clear call, values can overlap the other calls; inactive = mostly above about 0.92. The list shows a part of the results.
# Assay: chemical genetic growth profiling, strain panel (AID 1159580);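 also: tested at 20 µM; growth read once vehicle control cultures reached saturation at 30 °C; 1 = growth at the plate median or of vehicle wells; lower values mean less growth of the strain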
# Conditions: S. cerevisiae deletion strains, growth OD
structure (smiles),measurement,setting,value
COc1cc(C)c2c(=O)cc(-c3ccccc3)oc2c1,normalized growth,"locus YAL021C, strain ccr4, stronger effect = lower value",0.983 (inactive)
same,normalized growth,"locus YAL026C, strain drs2, stronger effect = lower value",0.922 (inactive)
same,normalized growth,"locus YAL030W, strain snc1, stronger effect = lower value",0.928 (active)
same,normalized growth,"locus YBL061C, strain skt5, stronger effect = lower value",0.915 (active)
same,normalized growth,"locus YBR009C, strain hhf1, stronger effect = lower value",0.946 (inactive)
same,normalized growth,"locus YBR021W, strain FUR4, stronger effect = lower value",0.921 (inactive)
same,normalized growth,"locus YBR023C, strain chs3, stronger effect = lower value",0.913 (active)
same,normalized growth,"locus YBR171W, strain sec66, stronger effect = lower value",0.911 (inactive)
same,normalized growth,"locus YBR229C, strain ROT2, stronger effect = lower value",0.984 (inactive)
same,normalized growth,"locus YBR231C, strain swc5, stronger effect = lower value",0.925 (inactive)
same,normalized growth,"locus YBR279W, strain paf1, stronger effect = lower value",0.942 (inactive)
same,normalized growth,"locus YCL011C, strain gbp2, stronger effect = lower value",0.891 (active)
same,normalized growth,"locus YCL016C, strain dcc1, stronger effect = lower value",0.93 (inactive)
same,normalized growth,"locus YCL029C, strain bik1, stronger effect = lower value",0.968 (inactive)
same,normalized growth,"locus YCL061C, strain MRC1, stronger effect = lower value",0.927 (inactive)
same,normalized growth,"locus YCL069W, strain vba3, stronger effect = lower value",0.939 (inactive)
same,normalized growth,"locus YCR088W, strain abp1, stronger effect = lower value",0.92 (active)
same,normalized growth,"locus YDL005C, strain med2, stronger effect = lower value",0.956 (inactive)
same,normalized growth,"locus YDL035C, strain GPR1, stronger effect = lower value",1.01 (inactive)
same,normalized growth,"locus YDL040C, strain nat1, stronger effect = lower value",0.93 (active)
same,normalized growth,"locus YDL074C, strain BRE1, stronger effect = lower value",0.896 (inactive)
same,normalized growth,"locus YDL101C, strain DUN1, stronger effect = lower value",0.948 (inactive)
same,normalized growth,"locus YDL134C, strain PPH21, stronger effect = lower value",0.998 (inactive)
same,normalized growth,"locus YDL185W, strain tfp1, stronger effect = lower value",0.979 (inactive)
same,normalized growth,"locus YDL192W, strain arf1, stronger effect = lower value",0.966 (inactive)
same,normalized growth,"locus YDR001C, strain nth1, stronger effect = lower value",0.938 (inactive)
same,normalized growth,"locus YDR069C, strain doa4, stronger effect = lower value",0.941 (inactive)
same,normalized growth,"locus YDR101C, strain arx1, stronger effect = lower value",0.989 (inactive)
same,normalized growth,"locus YDR137W, strain rgp1, stronger effect = lower value",0.762 (active)
same,normalized growth,"locus YDR150W, strain NUM1, stronger effect = lower value",1.02 (inactive)
same,normalized growth,"locus YDR159W, strain sac3, stronger effect = lower value",0.9 (inactive)
same,normalized growth,"locus YDR162C, strain NBP2, stronger effect = lower value",0.996 (inactive)
same,normalized growth,"locus YDR195W, strain ref2",1 (inactive)
same,normalized growth,"locus YDR297W, strain sur2, stronger effect = lower value",0.927 (inactive)
same,normalized growth,"locus YDR318W, strain mcm21, stronger effect = lower value",0.968 (inactive)
same,normalized growth,"locus YDR334W, strain swr1, stronger effect = lower value",0.938 (inactive)
same,normalized growth,"locus YDR335W, strain msn5, stronger effect = lower value",0.942 (inactive)
same,normalized growth,"locus YDR388W, stronger effect = lower value",0.967 (inactive)
same,normalized growth,"locus YDR392W, strain spt3, stronger effect = lower value",0.47 (active)
same,normalized growth,"locus YDR502C, strain sam2, stronger effect = lower value",0.977 (inactive)
same,normalized growth,"locus YEL003W, strain gim4, stronger effect = lower value",0.893 (active)
same,normalized growth,"locus YEL037C, strain rad23, stronger effect = lower value",0.942 (inactive)
same,normalized growth,"locus YEL061C, strain CIN8 (second series), stronger effect = lower value",0.926 (inactive)
same,normalized growth,"locus YEL061C, strain CIN8, stronger effect = lower value",0.985 (inactive)
same,normalized growth,"locus YER015W, strain faa2, stronger effect = lower value",0.945 (inactive)
same,normalized growth,"locus YER016W, strain bim1, stronger effect = lower value",0.935 (inactive)
same,normalized growth,"locus YER110C, stronger effect = lower value",0.963 (inactive)
same,normalized growth,"locus YER111C, strain swi4, stronger effect = lower value",0.96 (inactive)
same,normalized growth,"locus YER155C, strain BEM2 (second series), stronger effect = lower value",0.505 (active)
same,normalized growth,"locus YER155C, strain BEM2, stronger effect = lower value",0.973 (inactive)
same,normalized growth,"locus YER167W, strain BCK2, stronger effect = lower value",0.994 (inactive)
same,normalized growth,"locus YFR010W, strain ubp6, stronger effect = lower value",0.933 (inactive)
same,normalized growth,"locus YGL078C, strain dbp3, stronger effect = lower value",0.972 (inactive)
same,normalized growth,"locus YGL086W, strain mad1, stronger effect = lower value",0.973 (inactive)
same,normalized growth,"locus YGL167C, strain pmr1, stronger effect = lower value",0.913 (active)
same,normalized growth,"locus YGL173C, strain kem1, stronger effect = lower value",0.935 (inactive)
same,normalized growth,"locus YGL227W, strain vid30, stronger effect = lower value",0.924 (inactive)
same,normalized growth,"locus YGL240W, strain doc1, stronger effect = lower value",0.856 (active)
same,normalized growth,"locus YGL248W, strain PDE1, stronger effect = lower value",0.955 (inactive)
same,normalized growth,"locus YGL253W, strain hxk2, stronger effect = lower value",0.909 (active)
same,normalized growth,"locus YGR078C, strain PAC10, stronger effect = lower value",0.955 (inactive)
same,normalized growth,"locus YGR135W, strain pre9, stronger effect = lower value",0.98 (inactive)
same,normalized growth,"locus YGR252W, strain gcn5, stronger effect = lower value",0.96 (inactive)
same,normalized growth,"locus YHR013C, strain ard1, stronger effect = lower value",0.904 (inactive)
same,normalized growth,"locus YHR027C, strain rpn1, stronger effect = lower value",0.94 (inactive)
same,normalized growth,"locus YHR030C, strain SLT2, stronger effect = lower value",0.995 (inactive) and 0.867 (inactive)
same,normalized growth,"locus YHR079C, strain IRE1 (second series), stronger effect = lower value",0.974 (inactive)
same,normalized growth,"locus YHR079C, strain IRE1, stronger effect = lower value",0.868 (inactive)
same,normalized growth,"locus YHR094C, strain hxt1, stronger effect = lower value",0.965 (inactive)
same,normalized growth,"locus YHR129C, strain ARP1, stronger effect = lower value",0.976 (inactive)
same,normalized growth,"locus YHR142W, strain chs7, stronger effect = lower value",0.73 (active)
same,normalized growth,"locus YHR200W, strain rpn10, stronger effect = lower value",0.963 (inactive)
same,normalized growth,"locus YIL066C, strain RNR3, stronger effect = lower value",0.996 (inactive)
same,normalized growth,"locus YIL073C, strain SPO22, stronger effect = lower value",0.949 (inactive)
same,normalized growth,"locus YIL125W, strain kgd1, stronger effect = lower value",0.964 (inactive)
same,normalized growth,"locus YIR030C, strain dcg1, stronger effect = lower value",0.958 (inactive)
same,normalized growth,"locus YJL092W, strain hpr5, stronger effect = lower value",0.923 (inactive)
same,normalized growth,"locus YJL095W, strain BCK1 (second series), stronger effect = lower value",0.919 (active)
same,normalized growth,"locus YJL095W, strain BCK1, stronger effect = lower value",0.914 (inactive) and 0.876 (active)
same,normalized growth,"locus YJL115W, strain asf1, stronger effect = lower value",0.955 (inactive)
same,normalized growth,"locus YJL129C, strain trk1, stronger effect = lower value",0.833 (active)
same,normalized growth,"locus YJL134W, strain LCB3, stronger effect = lower value",0.987 (inactive)
same,normalized growth,"locus YJL154C, strain vps35, stronger effect = lower value",0.942 (inactive)
same,normalized growth,"locus YJL164C, strain tpk1, stronger effect = lower value",0.909 (active)
same,normalized growth,"locus YJL166W, strain qcr8, stronger effect = lower value",0.893 (active)
same,normalized growth,"locus YJL168C, strain set2, stronger effect = lower value",0.969 (inactive)
